From PubChem BioAssay AID2410 (Southern Research Specialized Biocontainment Screening …, 2010)
Screen size: about 2,500 compounds; about 2,100 (84%) were called active.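 The calls were made as follows: active = toxic compounds, whose cell viability fell below 70% of untreated control cells; inactive = the rest.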 The set was probably picked from earlier hits. The list is a sample of the results. Entries with a potency or affinity are not part of this list.

Experiment: HEp-2 cell cytotoxicity, dose response, cytotoxicity control for RSV inhibitor project, HTS (AID 2410);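 also: cells exposed to compound for six days before readout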
Settings: HEp-2 viability, luminescence, cytotoxicity counter-screen; series mostly up to 50 µM

SMILES | outcome
COCCN(C(=O)CSc1nnc(-c2ccc(C)c(C)c2)o1)c1c(N)n(CC(C)C)c(=O)[nH]c1=O | inactive
COc1ccc2[nH]c3c(=S)nc[nH]c3c2c1 | inactive
c1ccc(N2CCN(Cc3nc4ccccc4[nH]3)CC2)nc1 | inactive
CC(=O)Nc1ccc(NC(=O)C(C)OC(=O)c2ccccc2C(=O)c2ccc(Cl)c([N+](=O)[O-])c2)cc1 (centres undefined) | inactive
O=C(OCC(=O)N1CCCC1=O)c1ccc(Cl)cc1[N+](=O)[O-] | inactive
COc1ccc(C(=O)NCC(=O)N/N=C/c2c(C)[nH]c3ccccc23)cc1OC | inactive
COc1cc(O)cc(O)c1C(=O)/C=C/c1ccccc1 | inactive
COc1ccc(C(CNC(=S)NCc2ccccc2)N2CCCC2)cc1 (centres undefined) | inactive
COC(=O)C1=C(C)N(Cc2ccccc2)C(=O)N[C@H]1c1ccc(Br)cc1 | inactive
CC(=O)Nc1ccc(C(=O)OCc2ccc(Cl)cc2)cc1 | inactive
COc1cccc(/C=N/N=C(\N)c2nonc2N)c1O | inactive
COc1cc(/C=N/N=C(\N)c2nonc2N)cc(OC)c1OC | inactive
C/C(N)=C(/C#N)C(=O)COC(=O)c1cccc(C)c1O | inactive
C/C(N)=C(/C#N)C(=O)COc1ncnc2ccccc12 | inactive
C/C(N)=C(/C#N)C(=O)COc1ncnc2ccc(Br)cc12 | inactive
Cc1c(NC(=O)CN2C(=O)NC3(CCCCC3C)C2=O)cccc1[N+](=O)[O-] (centres undefined) | inactive
Fc1cccc(Nc2nc(-c3ccncc3)nc3ccccc23)c1 | inactive
COc1ccc(/C(C)=N/NC(=O)CN(c2ccc(OC)cc2)S(=O)(=O)c2ccccc2)cc1 | inactive
Cc1nc2nc(-c3ccccc3)nn2c(C)c1Cl | inactive
O=C(c1cc(-c2ccc(Cl)cc2Cl)on1)N1CCOCC1 | inactive
Cc1ccc(-c2nc(CCN3C(=O)c4ccccc4C3=O)cs2)cc1 | inactive
Cc1ccc2c(n1)sc1c(-c3ccc(Br)cc3)c(C#N)c(N)nc12 | inactive
Nc1ccc(Br)c2c1C(=O)c1ccccc1C2=O | inactive
COc1ccc(N(C)C(=O)C2CCCN2S(=O)(=O)c2cccc3nsnc23)c(OC)c1 (centres undefined) | inactive
COc1ccc(NC(=O)c2cccs2)c([N+](=O)[O-])c1 | inactive
COc1ccccc1CNC(=O)C1CCN(S(=O)(=O)c2cccc3nonc23)CC1 | inactive

SMILES | outcome
C/C(NC(=O)c1cccc(F)c1)=C1/C(=O)C[C@@H]2[C@H]1C2(C)C | inactive
C/C(N)=C(/C#N)C(=O)CN1C(=O)NC(Cc2c[nH]c3ccccc23)C1=O (centres undefined) | inactive
O=C(Nc1ccon1)c1sc2ccccc2c1Cl | inactive
CS(=O)(=O)NNC(=O)c1cc2cc3ccccc3nc2s1 | inactive
O=C(Nc1ccc(Cl)cc1)N1CCc2[nH]c3ccccc3c2C1 | inactive
CCC(=O)Nc1nc(C)c(-c2csc(Nc3ccccn3)n2)s1 | inactive
Cc1cc(Nc2cccc(Cl)c2)nc(-c2ccccc2O)n1 | inactive
Cc1cc(Nc2cccc(F)c2)nc(-c2ccccc2O)n1 | inactive
CC1CCCN(C(=O)COC(=O)c2ccc3[nH]c4c(c3c2)CCCC4)C1 (centres undefined) | inactive
Cc1cccc(C)c1N=Cc1c(O)n(-c2nccs2)c(=O)c2ccccc12 | inactive
COc1ccccc1NCC(=O)Nc1cc(S(=O)(=O)N2CCOCC2)ccc1N1CCOCC1 | inactive
Cc1ccnc(NC(=O)c2cccc(S(=O)(=O)N3CCN(c4ccccc4)CC3)c2)c1 | inactive
O=C(NCc1ccccc1Cl)C1CCN(S(=O)(=O)c2cccc3nonc23)CC1 | inactive
COc1ccc2o/c(=N\O)c(C(=O)Nc3ccccc3OC)cc2c1 | inactive
COc1ccc(C(=O)N/C(=C/c2cccs2)c2nc3ccccc3[nH]2)cc1OC | inactive
CSc1nc(N2CCOCC2)nc2ccc(C)cc12 | inactive
O=C1c2ccccc2C(=O)N1CCCCN(C(=O)c1cc2ccccc2oc1=O)c1ccc(Cl)cc1 | inactive
COc1ccccc1CNC(=O)C(NS(=O)(=O)c1cccc2nsnc12)C(C)C (centres undefined) | inactive
CCC(C)n1ncn(-c2ccc(N3CCN(c4ccc(OCC5COC(Cn6cncn6)(c6ccc(Cl)cc6Cl)O5)cc4)CC3)cc2)c1=O (centres undefined) | inactive
Brc1cnc(N2CCOCC2)nc1N1CCCCC1 | inactive
CCOc1ccc(CNC(=O)CCCn2nc(CC)n3c(cc4occc43)c2=O)cc1 | inactive
N#Cc1ccccc1Cn1c(=O)oc2ccccc21 | inactive
COC(=O)c1ccc(Oc2nc(N3CCCCC3)nc(N3CCOCC3)n2)cc1 | inactive
CCCCNC(=O)CC1N=C2c3ccccc3N=C(SCC(=O)Nc3ccc(OC)cc3)N2C1=O (centres undefined) | inactive
O=C(/C=C/c1ccc(O)c(O)c1)OC1C(O)CC(OC(=O)/C=C/c2ccc(O)c(O)c2)(C(=O)O)CC1O (centres undefined) | inactive
N#Cc1ccccc1NC(=O)c1ccc2c(Cl)c3c(nc2c1)CCCC3 | inactive

SMILES | outcome
CC(=O)N1N=C(c2ccc(C)cc2)OC1c1cccnc1 (centres undefined) | inactive
COc1ccc(-c2nn(-c3ccccc3)cc2/C=N/O)cc1 | inactive
OCc1cn(-c2ccccc2)nc1-c1ccc(Br)cc1 | inactive
CC(Oc1ccc(F)cc1)C(=O)Nc1ccc2ccccc2c1 (centres undefined) | inactive
O=[N+]([O-])c1ccc(N/N=C/c2ccccc2)cc1 | inactive
Cc1c(C)n(C)c2ccc([N+](=O)[O-])cc12 | inactive
O=c1c2sccc2n(Cc2cc(=O)n3ccccc3n2)c(=O)n1-c1ccccc1 | inactive
CCN(Cc1nc2ccccc2c(=O)[nH]1)C(=O)c1cc(C2CC2)nn1-c1ccccc1 | inactive
CN(Cc1nc2ccccc2c(=O)[nH]1)C(=O)c1cc(C2CC2)nn1-c1ccccc1 | inactive
COc1ccccc1/C=C/C(=O)NCC(=O)N/N=C(/C)c1ccc(Cl)cc1 | inactive
Cc1nn2c(-c3ccc(F)cc3)ccnc2c1Br | inactive
CC(=O)c1sc(-c2ccccc2Cl)nc1C | inactive
O=C(Nc1ccon1)c1ccc(N2CCCCC2)c([N+](=O)[O-])c1 | inactive
c1csc(-c2nc3c4ccccc4c4ccccc4c3[nH]2)c1 | inactive
Cc1c(SCCO)c(=O)[nH]c2cc3c(cc12)OCO3 | inactive
O=C(/C=C/c1ccc(O)c(O)c1)O[C@@H]1C[C@](O)(C(=O)O)C[C@@H](O)[C@H]1O | inactive
COc1ccc2cc(CN(CCc3ccccc3)Cc3nnnn3Cc3ccco3)c(=O)[nH]c2c1 | inactive
CCOC(=O)c1c(C)[nH]c(C(=O)COC(=O)C2(C)CC2(Cl)Cl)c1C (centres undefined) | inactive
O=c1nc(Nc2ccc(OCc3ccccc3)cc2)sc2ncccc12 | inactive
Cc1csc(N(C)C(=O)CSc2nnc(COc3ccccc3C)o2)n1 | inactive
COC(=O)c1ccc(NC2c3ncccc3C(=O)N2Cc2cccs2)cc1 (centres undefined) | inactive
Cc1[nH]c2ccccc2c1C(=O)CSc1ccccn1 | inactive
Cc1ccc(Nc2nc(N3CCOCC3)nc(N3CCOCC3)n2)cc1Cl | inactive
CSc1nc2ccc(Nc3nc(N4CCOCC4)nc(N4CCOCC4)n3)cc2s1 | inactive
O=C(c1ccccc1Cl)N1CCN(c2ccccn2)CC1 | inactive
CSc1nnc(Cn2c(=O)sc3ccccc32)n1CCc1ccccc1 | inactive

SMILES | outcome
CCOC(=O)CSc1nnc(CNC(=O)c2ccc([N+](=O)[O-])cc2)n1C | inactive
C#CCOCCOCCOCCNc1nc(N2CCN(C(=O)CCCCCCCCCCNC(=O)[C@@H]([C@H](C)O)n3cc(C)nn3)CC2)nc(N2CCN(C(=O)CCCCCCCCCCNC(=O)[C@@H]([C@H](C)O)n3cc(C)nn3)CC2)n1 | inactive
Cc1ccccc1NC(=O)COC(=O)Cc1ccsc1 | inactive
COc1ccc(S(=O)(=O)N2CCN(CCO)CC2)cc1-c1nnc2c3ccccc3c(C)nn12 | inactive
Cc1cc(N2C(=O)CC(N3CCN(c4ccc(C(=O)c5cccs5)cc4)CC3)C2=O)no1 (centres undefined) | inactive
C/C(=N/OCO/N=C(/C)c1ccc(F)cc1)c1ccc(F)cc1 | inactive
O=c1c(OC2OC(CO)C(O)C(O)C2OC2OC(CO)C(O)C(O)C2OC2OC(CO)C(O)C(O)C2O)c(-c2ccc(O)c(O)c2)oc2cc(O)cc(O)c12 (centres undefined) | inactive
CCC(=O)Nc1ccc(C(=O)OCc2ccccc2Cl)cc1 | inactive
Cc1ccc(-n2c(=O)c3sccc3n(Cc3cc(=O)n4ccccc4n3)c2=O)cc1F | inactive
COc1ccc(Br)cc1/C=C/C(=O)Nc1ccc2ccccc2c1 | inactive
CCOc1cc(/C=N\Nc2nc(Nc3ccccc3)nc(N3CCOCC3)n2)ccc1OC(=O)c1ccco1 | inactive
S=C(NCCc1ccccc1)N/N=C/c1cccc(Cl)c1Cl | inactive
c1ccc2c(c1)OCCc1c-2[nH]c2ccccc12 | inactive
COC(=O)c1ccc(Cn2c(CN3CCOCC3)nc3ccccc3c2=O)o1 | inactive
CCn1c(=NC(=O)c2ccco2)sc2cccc(F)c21 | inactive
CC(=NCc1ccco1)C1=C(O)c2ccccc2C1=O | inactive
Cn1nnc(-c2ccc(OCc3ccccc3F)cc2)n1 | inactive
CC/C(=N\Nc1ccc([N+](=O)[O-])cc1)c1ccccc1 | inactive
COC(=O)c1cc2n3ccccc3c(C)c(-c3ccccc3)c-2c1C(=O)OC | inactive
CCOc1ccc2nc(NC(=O)C(CCSC)NS(=O)(=O)c3cccs3)sc2c1 (centres undefined) | inactive
O=C(CSc1ccccn1)Nc1nc2c(ccc3ccccc32)s1 | inactive
Cc1ccc(-c2nc3c(c(=O)c4ccccc4n3C)c(=O)n2Cc2ccco2)cc1 | inactive
COCCn1c(-c2cccc(Br)c2)nc2c(c(=O)c3ccccc3n2C)c1=O | inactive
COc1ccc(Cn2c(-c3ccccc3C)nc3c(c(=O)c4ccccc4n3C)c2=O)cc1 | inactive
COCCn1c(-c2ccccc2Cl)nc2c(c(=O)c3ccccc3n2C)c1=O | inactive
Nn1c(COc2ccccc2)nc2ccccc2c1=O | inactive
